# Laboratory results from PubChem BioAssay (Tox21).
# Values joined by “and” are separate entries in the source; they are usually repeats but may differ in a detail not shown here. Equal entries are not always repeated. Some compounds were tested as several samples or in several runs, with calls that do not always agree. Active and inactive are the calls of the source. Where a call stands in place of a potency, no number is given. Unless noted, the call rests on the fitted dose curve; in most records, active means well fitted curve in the direction sought with a large enough effect in the repeat runs; inconclusive means weak or mixed curves; inactive means no such curve, though single readings can be large; an effect the other way counts as inactive or inconclusive.
# Tests used:
# [1] = qHTS assay to identify small molecule antagonists of the thyroid receptor (TR) signaling pathway - cell viability counter screen (AID 743064); further: nearly all actives have a fitted effect of over 50% in size; further: potency means the concentration at half of the fitted maximal effect
# In short: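 In-well cytotoxicity read by CellTiter-Fluor (30 min, 37 C) following 23.5 h exposure of GH3 cells bearing a TRE-luciferase sensor. Compounds were added alongside 1 nM (final) T3 to drive TR transactivation.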
# [2] = qHTS assay to identify small molecule antagonists of the thyroid receptor (TR) signaling pathway (AID 743065); further: nearly all actives have a fitted effect of over 55% in size; further: potency means the concentration at half of the fitted maximal effect
# In short: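 GH3.TRE-Luc rat pituitary cells (two TREs driving luciferase) were dosed with compound, then stimulated with 1 nM T3 (final) for 23.5 h at 37 C. ONE-Glo luminescence was the read-out, with CellTiter-Fluor fluorescence as the cytotoxicity counter-screen.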
# [3] = test system: thyroid hormone receptor (rat, GH3 cells); test: qHTS assay to identify small molecule agonists of the thyroid receptor (TR) signaling pathway (AID 743066; calls by dose curve; further: potency means the concentration at half of the fitted maximal effect)
# [4] = target: Estrogen receptor (Homo sapiens) (UniProt P03372); test: qHTS assay to identify small molecule antagonists of the estrogen receptor alpha (ER-alpha) signaling pathway (AID 743069; active means well fitted curve in the direction sought with a large enough effect in the signal ratio in the repeat runs, not every such curve was filed as active; inconclusive means weak or mixed curves, or effect the other way; inactive means no such curve, though single readings can be large or run the other way; the % refers to the signal ratio; further: potency means the concentration at half of the fitted maximal effect)
# In short: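 In this cell-based reporter format, GripTite HEK293 cells harbouring ER-alpha-UAS-bla were grown overnight with 2% charcoal-stripped FBS, dosed with DMSO-dissolved compounds, then challenged with 17beta-estradiol. After 18 hr at 37C, beta-lactamase activity was detected by FRET fluorescence.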
# [5] = target: Estrogen receptor (Homo sapiens) (UniProt P03372); test: qHTS assay to identify small molecule agonists of the estrogen receptor alpha (ER-alpha) signaling pathway (AID 743075; calls by dose curve; further: potency means the concentration at half of the fitted maximal effect)
# [6] = target: Estrogen receptor (Homo sapiens) (UniProt P03372); test: qHTS assay to identify small molecule agonists of the estrogen receptor alpha (ER-alpha) signaling pathway using the BG1 cell line (AID 743079); details: BG1Luc4E2 cells, ERE-luciferase agonist, 22 h; activation: at 70.3 µM (top of the series) unless noted; further: nearly all actives have a fitted effect of over 20% in size; further: potency means the concentration at half of the fitted maximal effect
# [7] = qHTS assay to identify small molecule antagonists of the estrogen receptor alpha (ER-alpha) signaling pathway using the BG1 cell line (AID 743080; calls by dose curve;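 further: BG1 cells stimulated with 17beta-estradiol alongside compound; nearly all actives have a fitted effect of over 25% in size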; further: potency means the concentration at half of the fitted maximal effect)
# In short: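 Seeding, 24 h rest, compound transfer from DMSO, 17beta-estradiol addition, 21.5 h incubation, CellTiter-Fluor (30 min, 37 C), then ONE-Glo (30 min, room temperature): this sequence was run on BG1-Luc-4E2 reporter cells.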
# [8] = qHTS assay to identify small molecule antagonists of the estrogen receptor alpha (ER-alpha) signaling pathway using the BG1 cell line - cell viability counter screen (AID 743081);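 further: compound given together with 17beta-estradiol as the ER stimulus; nearly all actives have a fitted effect of over 45% in size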; further: potency means the concentration at half of the fitted maximal effect
# Aromatase (Homo sapiens) = Aromatase (Homo sapiens) (UniProt P11511); test: qHTS assay to identify aromatase inhibitors (AID 743083); further: nearly all actives have a fitted effect of over 55% in size; further: potency means the concentration at half of the fitted maximal effect
# [9] = qHTS assay to identify small molecule antagonists of the estrogen receptor alpha (ER-alpha) signaling pathway - cell viability counter screen (AID 743074; calls by dose curve; further: nearly all actives have a fitted effect of over 45% in size)
# Estrogen receptor (Homo sapiens), sequence (P03372 whole entry, looked up): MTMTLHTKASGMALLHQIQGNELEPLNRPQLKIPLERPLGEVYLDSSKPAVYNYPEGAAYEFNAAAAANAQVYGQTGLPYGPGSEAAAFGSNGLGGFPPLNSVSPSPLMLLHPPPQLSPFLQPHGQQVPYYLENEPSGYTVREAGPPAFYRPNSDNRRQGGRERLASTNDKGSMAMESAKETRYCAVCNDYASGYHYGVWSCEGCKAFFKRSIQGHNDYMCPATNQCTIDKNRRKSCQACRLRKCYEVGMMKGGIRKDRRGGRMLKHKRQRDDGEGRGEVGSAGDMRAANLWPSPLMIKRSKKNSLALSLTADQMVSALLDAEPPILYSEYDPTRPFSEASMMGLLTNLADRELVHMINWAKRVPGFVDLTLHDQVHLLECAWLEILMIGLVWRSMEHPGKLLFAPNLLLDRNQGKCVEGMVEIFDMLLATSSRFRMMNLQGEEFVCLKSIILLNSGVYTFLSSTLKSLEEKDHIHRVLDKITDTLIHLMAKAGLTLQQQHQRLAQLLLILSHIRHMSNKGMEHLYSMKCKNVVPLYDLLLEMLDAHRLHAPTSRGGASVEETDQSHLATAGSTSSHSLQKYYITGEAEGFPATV
# Aromatase (Homo sapiens), sequence (P11511 whole entry, looked up): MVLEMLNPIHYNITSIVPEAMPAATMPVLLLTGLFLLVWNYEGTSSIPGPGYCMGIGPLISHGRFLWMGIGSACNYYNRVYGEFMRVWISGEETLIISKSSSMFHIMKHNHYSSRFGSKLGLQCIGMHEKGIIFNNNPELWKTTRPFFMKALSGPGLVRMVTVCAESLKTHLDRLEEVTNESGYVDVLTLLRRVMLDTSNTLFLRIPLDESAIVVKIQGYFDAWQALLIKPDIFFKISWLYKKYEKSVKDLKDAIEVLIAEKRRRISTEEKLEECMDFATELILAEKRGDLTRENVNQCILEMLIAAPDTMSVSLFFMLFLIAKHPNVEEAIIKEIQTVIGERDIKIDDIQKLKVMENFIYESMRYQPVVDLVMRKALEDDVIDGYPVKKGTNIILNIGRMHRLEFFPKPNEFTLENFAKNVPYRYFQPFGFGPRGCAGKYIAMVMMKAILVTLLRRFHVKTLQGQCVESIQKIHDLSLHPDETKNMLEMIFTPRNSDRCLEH
Structure (SMILES),Potency [1],Potency [2],Potency [3],Potency [4],Potency [5],Potency [6],Potency [7],Potency [8],Potency (Aromatase (Homo sapiens)),Potency [9],activation [6]
CCCCCCCCCCCCCC(=O)O,inactive,inactive,inactive,inactive,inactive,inactive,inactive,inactive,inactive,–,–
C[n+]1ccn(CCO)c1,inactive,inactive,inactive,–,–,–,inactive,inactive,inactive,inactive,–
O=c1n(CCCN2CCN(c3cccc(Cl)c3)CC2)nc2ccccn12,inactive,inactive,inactive,–,–,–,–,inactive,inactive,inactive,–
Cc1cc(CC(=O)O)n(C)c1C(=O)c1ccc(Cl)cc1,inactive,inactive,inactive,–,–,–,–,inactive,inactive,inactive,–
CS(=O)(=O)c1ccc(Cl)cc1,inactive,inactive,inactive,–,–,–,–,inactive,inactive,inactive,–
C=C1C[C@]23C[C@@]1(O)CC[C@H]2[C@@]12C=C[C@H](O)[C@@](C)(C(=O)O1)[C@H]2[C@@H]3C(=O)O,inactive,inactive,inactive,–,–,–,–,inactive,inactive,inactive,–
COc1ccccc1[N+](=O)[O-],inactive,inactive,inactive,–,–,–,–,inactive,inactive,inactive,–
Brc1ccc(Oc2ccc(Br)cc2)cc1,inactive,inactive,inactive,–,–,–,–,inactive,–,inactive,–
NCCNCCNCCN,inactive,inactive,inactive,–,–,–,–,inactive,–,inactive,–
CC(=O)OCCC(C)C,inactive,inactive,inactive,–,–,–,–,inactive,inactive,inactive,–
Cc1cccc(C)c1[N+](=O)[O-],inactive,inactive,inactive and 61.1 µM (active),–,–,–,–,inactive,inactive,inactive,–
CCCOC(=O)NCCCN(C)C,inactive,inactive,inactive,–,–,–,–,inactive,inactive,inactive,–
COC(=O)OC,inactive,inactive,inactive,–,–,–,–,inactive,inactive,inactive,–
CCc1cccc(O)c1,inactive,inactive,inactive,inactive,inactive,inactive,inactive,inactive,inactive,inactive,–
CCCCCNCCCCC,inactive,inactive,inactive,–,–,–,–,inactive,inactive,inactive,–
CC(COCC(C)OC(=O)c1ccccc1)OC(=O)c1ccccc1 (centres undefined),inactive,inactive,inactive,–,–,–,–,inactive,inactive,inactive,–
CC(C)(CO)CO,inactive,inactive,inactive,inactive,inactive and 43.7 µM [activator] (active),inactive,inactive,inactive,inactive,inactive,–
O=C(NCC1CCCCN1)c1cc(OCC(F)(F)F)ccc1OCC(F)(F)F (centres undefined),29.8 µM (active),53.5 µM (active),inactive,–,–,–,–,inactive,–,inactive,–
CC/C=C(\C(=O)N[C@@H]1C(=O)N2C(C(=O)OCOC(=O)C(C)(C)C)=C(COC(N)=O)CS[C@H]12)c1csc(N)n1,inactive,inactive,inactive,–,inactive,inactive,inactive,–,inactive,inactive,–
C[Si](C)(C)N[Si](C)(C)C,inactive,inactive,inactive,inactive,86.4 nM [inconclusive] (active) and inactive,inactive,inactive,inactive,inactive,–,–
OCc1ccc(Cl)cc1Cl,inactive,inactive,inactive,–,–,–,–,inactive,inactive,inactive,–
CN1Cc2c(N)cccc2C(c2ccccc2)C1 (centres undefined),inactive,inactive,inactive,–,–,–,–,inactive,–,inactive,–
Cc1ccccc1C=O,inactive,inactive,inactive,inactive,inactive,inactive,inactive,inactive,inactive,inactive,–

Structure (SMILES),Potency [1],Potency [2],Potency [3],Potency [4],Potency [5],Potency [6],Potency [7],Potency [8],Potency (Aromatase (Homo sapiens)),Potency [9],activation [6]
OCC(CO)(CO)CO,inactive,inactive,inactive,inactive,inactive,inactive,inactive,inactive,inactive,inactive,–
CCCCCC(C)=O,inactive,inactive,inactive,–,–,–,–,inactive,inactive,inactive,–
CC(C)(C)NC[C@H](O)COc1nsnc1N1CCOCC1,inactive,inactive,inactive,–,–,–,–,inactive,–,inactive,–
NC(=O)c1ncn([C@@H]2O[C@H](CO)[C@@H](O)[C@H]2O)n1,33.5 µM (active),13.3 µM (active) and 28.8 µM (active),inactive,–,–,–,–,inactive,inactive,inactive,–
Cc1ccc([N+](=O)[O-])cc1N,inactive,inactive,inactive,inactive,inactive,inactive,inactive,inactive,inactive,–,–
CC(=O)OC(C)(C)C1CC=C(C)CC1 (centres undefined),inactive,inactive,inactive,inactive,inactive,inactive and 54.5 µM (active),inactive,inactive,inactive,inactive,–
CC(=O)c1nccs1,–,inactive,inactive,inactive,inactive,inactive and 48.6 µM (active),inactive,inactive,inactive,inactive,–
Cc1ccc(Cl)cc1,inactive,–,–,inactive,inactive,inactive,inactive,inactive,inactive,inactive,–
CC[N+](CC)(CC(=O)Nc1c(C)cccc1C)Cc1ccccc1,inactive,–,–,–,–,–,–,inactive,inactive,inactive,–
O=C1OC(=O)c2c(Cl)c(Cl)c(Cl)c(Cl)c21,inactive,inactive,inactive,–,–,–,–,inactive,inactive,inactive,–
Clc1cccc(Cl)c1NC1=NCCN1,inactive,inactive,inactive,–,–,–,–,inactive,inactive,inactive,–
CCCCC(CC)COC(=O)c1ccc(C(=O)OCC(CC)CCCC)cc1 (centres undefined),inactive,inactive,inactive,–,–,–,–,inactive,inactive,inactive,–
CC(CN1c2ccccc2Sc2ccccc21)N(C)C (centres undefined),23.7 µM (active) and 5.5 µM (active) and 30.6 µM (active),26.6 µM (active) and 27.6 µM (active) and 61.1 µM (active),inactive,–,–,–,–,inactive,inactive and 61.8 µM (active),–,–
O=C(c1ccccc1)c1ccc(O)c(O)c1O,–,–,inactive,inactive,61.6 µM [inconclusive] (active),61.1 µM (active),inactive,inactive,inactive,inactive,–
O=C1O[C@H]([C@H](O)CO)C(O)=C1O,inactive,–,inactive,–,–,–,–,inactive,inactive,inactive,–
Cc1ncc(CO)c(CO)c1O,inactive,–,–,–,–,–,–,inactive,inactive,inactive,–
CC1(C)[C@@H](O[C@H]2O[C@H](C(=O)O)[C@@H](O)[C@H](O)[C@H]2O[C@@H]2O[C@H](C(=O)O)[C@@H](O)[C@H](O)[C@H]2O)CC[C@]2(C)[C@H]3C(=O)C=C4[C@@H]5C[C@@](C)(C(=O)O)CC[C@]5(C)CC[C@@]4(C)[C@]3(C)CC[C@@H]12,inactive,–,inactive,–,–,–,–,inactive,inactive,inactive,–
c1cnc2c(c1)ccc1cccnc12,7.77 µM (active) and 6.86 µM (active) and 15.4 µM (active),–,inactive,–,–,–,–,15.5 µM (active),6.17 µM (active) and 6.86 µM (active) and 9.69 µM (active),inactive,–
CC(=O)Nc1ccc(CC(=O)O)cc1,inactive,–,–,inactive,inactive,inactive,inactive,inactive,inactive,inactive,–
N[C@@H](Cc1cc(I)c(Oc2ccc(O)c(I)c2)c(I)c1)C(=O)O,–,–,–,23.9 µM [inconclusive] (active) and inactive,9.51 µM [activator] (active) and inactive and 51 µM [fluorescent] (active),37.1 µM (active) and 40.2 µM (active),26.6 µM (active) and inactive and 8.02 µM (active),inactive,inactive,inactive,–
O=[N+]([O-])c1cc(C(F)(F)F)ccc1Cl,inactive,inactive,inactive,–,–,–,–,inactive,inactive,inactive,–
Nc1nc(N)c2nc(-c3ccccc3)c(N)nc2n1,–,55.1 µM (active) and 54.5 µM (active),inactive,–,–,inactive and 68.6 µM (active),–,–,inactive,–,–
Cc1ccc(C)c(S(=O)(=O)O)c1,inactive,inactive,inactive,–,–,–,–,inactive,inactive,inactive,–

Structure (SMILES),Potency [1],Potency [2],Potency [3],Potency [4],Potency [5],Potency [6],Potency [7],Potency [8],Potency (Aromatase (Homo sapiens)),Potency [9],activation [6]
CCCN(CCC)C(=O)SCC,inactive,inactive,–,inactive,inactive,inactive,inactive,inactive,inactive,inactive,–
Oc1ccc(Cc2ccccc2O)cc1,inactive,–,inactive,–,11.1 µM [inconclusive] (active) and 24.5 µM [inconclusive] (active),9.81 µM (active) and 6.11 µM (active),inactive,inactive,inactive,inactive,–
COc1cc(NC(=O)CC(C)=O)c(OC)cc1Cl,inactive,–,inactive,–,inactive,inactive,inactive,inactive,inactive and 12.2 µM (active),inactive,–
CC(C=O)Cc1ccc(C(C)(C)C)cc1 (centres undefined),–,43.3 µM (active),inactive,–,–,–,–,inactive,inactive,inactive,–
COc1ccc2cc3[n+](cc2c1OC)CCc1cc2c(cc1-3)OCO2,inactive,61.6 µM (active),inactive,–,inactive,–,26.6 µM (active),–,inactive,–,–
OCCOCCOCCOCCOCCO,inactive,inactive,inactive,–,–,–,–,inactive,inactive,inactive,–
NC1CCCCC1N (centres undefined),–,–,–,–,–,–,–,inactive,inactive,inactive,–
CCOC(=O)CC(=O)OCC,inactive,inactive,inactive,–,–,–,–,inactive,–,–,–
CC1=CC(=O)CC(C)(C)C1,inactive,inactive,inactive,–,–,–,–,inactive,inactive,inactive,–
O=C(O)C1=NN(c2ccc(S(=O)(=O)O)cc2)C(=O)C1,inactive,–,–,inactive,inactive,inactive,inactive,inactive,inactive,inactive,–
CCCOCC(C)O (centres undefined),inactive,inactive,inactive,–,–,–,–,inactive,inactive,inactive,–
CCc1cccc(CC)c1N,–,inactive,inactive,inactive,inactive,inactive,inactive,inactive,inactive,inactive,–
CCN(CC)CCNC(=O)c1ccc(N)cc1,inactive,inactive,inactive,–,–,–,–,inactive,inactive,inactive,–
O=c1c(O)c(-c2ccc(O)c(O)c2)oc2cc(O)cc(O)c12,inactive and 30.9 µM (active),–,inactive,–,24.6 µM [inconclusive] (active) [middle of 4 runs],29.8 µM (active) and 68.7 µM (active),inactive,inactive,inactive,inactive,18.1% [at 95 µM] (active)
C=C(CC(=O)O)C(=O)O,inactive,inactive,inactive,–,–,–,–,inactive,inactive,inactive,–
CO[Si](CCCNCCN)(OC)OC,inactive,inactive,inactive,–,–,–,–,inactive,inactive,inactive,–
COCN(COC)c1nc(N(COC)COC)nc(N(COC)COC)n1,inactive,–,–,inactive,inactive,inactive,inactive,inactive,inactive,inactive,–
CC(=O)CC(=O)N(C)C,–,inactive,inactive,inactive,inactive,inactive,inactive,inactive,inactive,inactive,–
Cc1nnc(NS(=O)(=O)c2ccc(N)cc2)s1,–,–,–,inactive,inactive,inactive,inactive,inactive,inactive,inactive,–
CC(=O)OC[C@H]1O[C@@](COC(C)=O)(O[C@H]2O[C@H](COC(C)=O)[C@@H](OC(C)=O)[C@H](OC(C)=O)[C@H]2OC(C)=O)[C@@H](OC(C)=O)[C@@H]1OC(C)=O,inactive,inactive,inactive,–,–,–,–,inactive,inactive,inactive,–
CC(=O)OCc1ccc2c(c1)OCO2,inactive,inactive,inactive,–,–,–,–,inactive,inactive,inactive,–
